In ChEMBL document CHEMBL1201862, “PubChem BioAssay data set” (2004) one finds Potency data, which are given here for 102 compounds.

Among all 400,000 compounds or so, about 2,100 (0.53%) were called active. Roughly 14% stayed inconclusive and do not appear here. No rule for the calls is given here. The entries come from a sample that favours actives as a whole.

The assay deals with Ataxin-2 (Homo sapiens) (UniProt Q99700). Kind of assay: qHTS for Inhibitors of ATXN expression. In kind it is functional.
Sequence of Ataxin-2 (Homo sapiens) (Q99700 whole entry): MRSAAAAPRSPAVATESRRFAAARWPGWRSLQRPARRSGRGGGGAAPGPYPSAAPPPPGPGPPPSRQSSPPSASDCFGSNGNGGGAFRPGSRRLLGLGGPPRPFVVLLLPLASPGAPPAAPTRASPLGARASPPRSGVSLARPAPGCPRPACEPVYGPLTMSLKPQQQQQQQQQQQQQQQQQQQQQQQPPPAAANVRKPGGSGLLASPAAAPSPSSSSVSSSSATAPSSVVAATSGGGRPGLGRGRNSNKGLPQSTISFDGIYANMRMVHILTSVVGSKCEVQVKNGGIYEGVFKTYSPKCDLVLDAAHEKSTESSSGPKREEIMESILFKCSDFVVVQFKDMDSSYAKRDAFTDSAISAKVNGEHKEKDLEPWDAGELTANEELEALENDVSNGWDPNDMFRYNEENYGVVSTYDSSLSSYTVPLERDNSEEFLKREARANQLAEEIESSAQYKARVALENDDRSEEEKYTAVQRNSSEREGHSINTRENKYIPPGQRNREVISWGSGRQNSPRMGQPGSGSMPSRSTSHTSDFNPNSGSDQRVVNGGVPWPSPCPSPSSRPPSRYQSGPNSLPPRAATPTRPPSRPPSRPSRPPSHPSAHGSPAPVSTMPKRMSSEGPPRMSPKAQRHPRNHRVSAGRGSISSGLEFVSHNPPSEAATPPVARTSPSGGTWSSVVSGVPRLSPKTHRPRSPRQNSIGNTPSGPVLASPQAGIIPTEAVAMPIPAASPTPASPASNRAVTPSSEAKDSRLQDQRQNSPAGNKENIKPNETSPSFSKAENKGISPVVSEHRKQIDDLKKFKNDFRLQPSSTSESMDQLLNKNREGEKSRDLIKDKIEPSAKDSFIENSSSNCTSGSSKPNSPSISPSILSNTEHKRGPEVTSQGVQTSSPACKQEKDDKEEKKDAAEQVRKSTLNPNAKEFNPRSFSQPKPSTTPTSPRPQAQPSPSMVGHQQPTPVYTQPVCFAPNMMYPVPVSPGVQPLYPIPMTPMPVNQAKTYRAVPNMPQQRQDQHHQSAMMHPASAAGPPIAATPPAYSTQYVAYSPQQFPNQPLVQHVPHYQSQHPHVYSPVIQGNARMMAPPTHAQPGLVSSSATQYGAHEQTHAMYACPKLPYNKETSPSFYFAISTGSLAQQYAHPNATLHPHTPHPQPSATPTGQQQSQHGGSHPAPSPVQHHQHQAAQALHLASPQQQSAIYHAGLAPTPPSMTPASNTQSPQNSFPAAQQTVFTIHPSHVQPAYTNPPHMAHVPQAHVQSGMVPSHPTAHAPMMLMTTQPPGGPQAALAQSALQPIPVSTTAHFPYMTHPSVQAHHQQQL
For `Cc1cccc(OCC2Cn3c(nc4c3c(=O)[nH]c(=O)n4C)O2)c1` (configuration not stated), the Potency result is “inactive”.

Turning to `Cc1cc(OCCn2c(C3CC(=O)N(Cc4ccc(F)cc4)C3)nc3ccccc32)ccc1Cl` (configuration not stated), the Potency is 39.8 µM (active).

Take `CCCCc1c(-c2cccc(F)c2)ncn1CCc1ccccc1OC`: the Potency is 39.8 µM (active).

On to `O=C(CCl)Nc1ccc2c(c1)OCO2`, for which the Potency is 22.4 µM (active).

On to `COc1ccccc1Oc1ccc(N/C=C/C(=O)c2ccco2)cc1`, for which the Potency result was “inactive”.

As to `COCCCn1c(C(=O)N2CCOCC2)cc2c(=O)n3ccccc3nc21`, the Potency result was “inactive”.

In the case of `COc1ccc([C@H]2C[C@H](O)[C@@H](n3cc(-c4ccc(F)cc4)nn3)CN2CC2CCCCC2)cc1`, the Potency was 39.8 µM (active).

As to `CN1c2ccccc2C(C)(C)C12C=Nc1c(cc(N3CCOCC3)c3ccccc13)O2` (configuration not stated), the Potency result was “inactive”.

As for `Cc1nc2ccc(NS(=O)(=O)c3c(F)cc(F)cc3Br)cc2s1`, the Potency entry is “inactive”.

Take `COC(c1ccccc1)c1nnc(CCC(=O)NCCc2ccc(Cl)cc2)o1` (configuration not stated): the Potency entry is “inactive”.

Consider `C=CC[C@H](CC(=O)N(CCO)Cc1ccccc1)C(=O)NC[C@@H](OC(=O)[C@@H](CC=C)Cc1ccc(F)cc1)c1ccccc1`, for which the Potency was 28.2 µM (active).

Turning to `Cc1sc(Cc2nc(O)cs2)nc1-c1ccccc1`, the Potency entry is “inactive”.

For the compound `C=CCC[C@@H](Cc1ccc(F)cc1)C(=O)OC[C@H](C)NC(=O)[C@H](CC=C)CC(=O)N(CCO)Cc1ccccc1`, the Potency was 28.2 µM (active).

As for `COc1ccc(-c2c3c(nc4sc(C(=O)Nc5ccccc5)c(N)c24)CCC3)cc1`, the Potency entry was “inactive”.

Regarding `CCOc1ccccc1CNS(=O)(=O)c1c[nH]cn1`, the Potency result was “inactive”.

With `CSc1ccccc1C(=O)NCc1nc(-c2cccc(NC(=O)c3ccoc3C)c2)oc1C`, the Potency was 25.1 µM (active).

Regarding `COc1ccc2[nH]c(C(=O)N(Cc3ccccn3)Cc3ccccn3)cc2c1`, the Potency entry was “inactive”.

For `COCCn1c(SCC(=O)NC2CCCCC2)nnc1-c1ccncc1`, the Potency result is “inactive”.

As to `Cc1ccc(-c2nc(N)sc2C)cc1`, the Potency result was “inactive”.

For the compound `C/C(=N\NC(=O)c1ccc(Br)cc1)C1C(=O)c2ccccc2C1=O`, the Potency was 35.5 µM (active).

As for `O=[N+]([O-])c1ccc(-c2nc(NCC3CCCO3)c3ccccc3n2)cc1` (configuration not stated), the Potency result is “inactive”.

With `CCOC(=O)c1ccc(-c2ccc(/C=C(\C#N)C(=O)NCC3CCCO3)o2)cc1` (configuration not stated), the Potency result is “inactive”.

Regarding `Cc1ccc(C(=O)N/N=C/c2ccc(-c3ccc(Br)cc3[N+](=O)[O-])o2)o1`, the Potency result is “inactive”.

In the case of `O=C(CN1C(=O)NC2(CCCCC2)C1=O)Nc1ccc2c(c1)CCC2`, the Potency is 28.2 µM (active).

Consider `Cc1cs/c(=N\c2cccnc2)n1Cc1ccco1`, for which the Potency entry is “inactive”.

`CCN(CC)c1ccc2cc(-c3nnc(-c4ccccc4)o3)c(=O)oc2c1`: the Potency result is “inactive”.

Consider `Cc1nc2nc(C)n(CCN3CCOCC3)c(=O)c2c(-c2cccc([N+](=O)[O-])c2)c1C(=O)CCCCCCCCCCN1CCC(c2ccccc2)(c2ccccc2)CC1`, for which the Potency was 13.4 µM (active).

Regarding `Cc1cccc(N2C(=O)c3ccccc3C2=O)n1`, the Potency entry is “inactive”.

Turning to `CC(=O)N1CCCc2cc(S(=O)(=O)N3CCCC(C(=O)N4CCN(c5cccc(Cl)c5)CC4)C3)ccc21` (configuration not stated), the Potency is 39.8 µM (active).

With `CC/C(=N\Nc1ccc([N+](=O)[O-])cc1[N+](=O)[O-])c1ccc(O)cc1`, the Potency is 8.91 µM (active).

With `CSc1ccc(CN(C)Cc2nc(O)c3ccccc3n2)cc1`, the Potency entry was “inactive”.

For `CCCNC(=O)c1c(N)n(-c2cccc(OC)c2)c2nc3ccccc3nc12`, the Potency result is “inactive”.

With `Cc1cccn2c(=O)c3cc(S(=O)(=O)c4ccc(F)cc4)c(=N)n(Cc4ccco4)c3nc12`, the Potency result was “inactive”.

As for `CCN1CCCC(OC(=O)c2cc(-c3ccc(C)cc3)nc3ccccc23)C1` (configuration not stated), the Potency result is “inactive”.

Consider `COc1ccc(C)cc1NCc1ccc([N+](=O)[O-])cc1`, for which the Potency result was “inactive”.

For `COc1ccc(OC)c(C(=O)/C=C/c2cccnc2)c1`, the Potency is 39.8 µM (active).

Consider `C=COC(=O)c1sc2nc(C)cc(C)c2c1N`, for which the Potency entry was “inactive”.

For `O=C(CN1C(=O)/C(=C/c2ccccc2F)Oc2ccccc21)N1CCN(c2ccccn2)CC1`, the Potency result was “inactive”.

Consider `O=C(Oc1c(-c2ccccc2Cl)oc2ccccc2c1=O)c1ccc(Cl)cc1`, for which the Potency result was “inactive”.

In the case of `CCOC(=O)c1c(NC(=O)C(C)Sc2cccc[n+]2[O-])sc2c1CCN(Cc1ccccc1)C2` (configuration not stated), the Potency result is “inactive”.

As to `CCN(CC(=O)NCc1cccs1)C(=O)/C=C/c1ccc(F)cc1`, the Potency entry was “inactive”.

As for `O=c1oc2cc(O)ccc2cc1-c1nc2c(s1)CCc1ccccc1-2`, the Potency result was “inactive”.

Take `COc1ccc(-c2cc3ccc(O)cc3oc2=O)cc1OC`: the Potency entry is “inactive”.

Turning to `N#C/C(=C(/O)CCCl)c1ccccn1`, the Potency result was “inactive”.

As for `Cc1cccc(-n2nc(C)c3c2N=C2CCCC(O)=C2C3c2ccccn2)c1` (configuration not stated), the Potency result was “inactive”.

`COc1ccc(C2C=C(c3ccccc3)Nc3nc(NC(=O)c4ccc(C)cc4)nn32)cc1` (configuration not stated): the Potency result is “inactive”.

In the case of `CC(=O)Nc1ccc(S(=O)(=O)NCCc2cn3nc(C)c(C)nc3n2)cc1`, the Potency entry was “inactive”.

`CNC(=O)c1ccc(NC(=O)C2CCN(S(=O)(=O)c3cccc(C(F)(F)F)c3)CC2)cc1`: the Potency result is “inactive”.

For `COc1ccc2cc(/C=N/NC(=O)CN(c3ccccc3C)S(=O)(=O)c3ccccc3)c(Cl)nc2c1`, the Potency result is “inactive”.

Regarding `Cc1nn(C)c(C)c1N1C(=O)c2cccc3c(N)ccc(c23)C1=O`, the Potency entry is “inactive”.

Take `N#CCC(=O)N/N=C/c1ccc(N2N=C(c3ccccc3)CC2c2ccccc2)cc1` (configuration not stated): the Potency result was “inactive”.

For the compound `COc1ccc(OC)c(C(=O)NC2CCCc3c2cnn3-c2cc(C)cc(C)c2)c1` (configuration not stated), the Potency entry was “inactive”.

With `C=CCn1c(NC(=O)c2ccccc2Cl)c(C#N)c2nc3ccccc3nc21`, the Potency entry was “inactive”.

Consider `COCOc1ccc(/C=C2/Oc3cc(OCOC)cc(OCOC)c3C2=O)c(OCOC)c1`, for which the Potency entry was “inactive”.

With `CCOc1ccccc1/N=c1\oc2cc(O)ccc2cc1C(=O)NCC1CCCO1` (configuration not stated), the Potency entry was “inactive”.

`C=CCN1C(=O)/C(=C/N(C)C)S/C1=N\S(=O)(=O)c1cccs1`: the Potency entry is “inactive”.

As for `N=c1c(S(=O)(=O)c2ccc(Cl)cc2)cc2c(=O)n3ccccc3nc2n1Cc1ccco1`, the Potency result is “inactive”.

Turning to `O=C(Cc1csc(Nc2nc(S)nc3ccccc23)n1)NCCCN1CCN(c2ccccc2F)CC1`, the Potency result was “inactive”.

For the compound `NC(=S)c1cc2cc(Cl)ccc2oc1=O`, the Potency entry is “inactive”.

For `O=C(Cc1csc(N2CCOCC2)n1)N/N=C/c1ccccc1C(=O)O`, the Potency entry is “inactive”.

Consider `COc1ccc(CN(CCC(c2ccccc2)c2ccc(OC(C)C)cc2)C(=O)CCl)cc1OC` (configuration not stated), for which the Potency was 6.31 µM (active).

Regarding `O=C(C[C@H]1C[C@H](C(=O)N2CCOCC2)[C@@]2(CCC3CCCC3)c3[nH]c4ccc(Cl)cc4c3CCN2C1=O)NCCCn1ccnc1`, the Potency was 28.2 µM (active).

Take `COc1cc(C(CC(=O)Nc2ccc(Cl)cn2)N2Cc3ccccc3C2=O)cc(OC)c1OC` (configuration not stated): the Potency entry was “inactive”.

With `O=C(Nc1ccc(N2CCOCC2)c(Cl)c1)c1cc2ccccc2o1`, the Potency was 39.8 µM (active).

In the case of `COc1cc(/C=C/C(=O)c2ccc3c(c2)OCO3)cc(Cl)c1O`, the Potency entry was “inactive”.

For `O=C(NCc1ccccc1Cl)C1CCCO1` (configuration not stated), the Potency entry is “inactive”.

For `Cc1cc(=O)n2nc(N3CCCC3C(=O)Nc3ccc(C(C)C)cc3)sc2n1` (configuration not stated), the Potency result is “inactive”.

Turning to `COc1ccc(Br)cc1C(C[N+](=O)[O-])c1c(N)n(C)c(=O)n(C)c1=O` (configuration not stated), the Potency is 17.8 µM (active).

Turning to `COc1ccc2c(c1)C(=NN)c1cc(OC)ccc1-2`, the Potency was 31.6 µM (active).

In the case of `Cc1ccc(CSc2nnc([C@@H]3CCCN3C(=O)OC(C)(C)C)o2)cc1`, the Potency result was “inactive”.

`COc1cc2nc(N(CCCN(C)C)C(=O)c3ccc(C(=O)c4ccccc4)cc3)sc2cc1OC`: the Potency is 44.7 µM (active).

`CCCN(CCC)CC(O)Cn1cc(/C=C/C(=O)c2ccc(Br)cc2)c2ccccc21` (configuration not stated): the Potency result is “inactive”.

For `O=c1c(Br)c(Br)cnn1-c1ccccc1`, the Potency is 4.23 µM (active).

As to `NC(=O)c1nsc(C(=O)N(c2ccccc2F)C(C(=O)NCc2ccccc2)c2ccc(O)cc2)c1N` (configuration not stated), the Potency entry was “inactive”.

With `COc1ccccc1C=CC(=O)C=Cc1ccccc1OC`, the Potency was 16.8 µM (active).

On to `O=C(CCCN1C(=O)c2cccnc2C1=O)Nc1ccccc1F`, for which the Potency result is “inactive”.

In the case of `CC(=O)Nc1ccc(NC(=O)C(C)OC(=O)CCSc2ccccc2Cl)cc1` (configuration not stated), the Potency result was “inactive”.

Turning to `COC(=O)c1cc(S(=O)(=O)N2CCN(Cc3ccccc3)CC2)cn1C`, the Potency entry is “inactive”.

As for `COCCN(CCOC)Cc1c(O)ccc2c1O/C(=C\c1ccco1)C2=O`, the Potency result was “inactive”.

Take `Cc1ccc(NC(=O)N(CCC#N)Cc2ccccc2)cc1`: the Potency entry is “inactive”.

As to `Nc1c(C(=O)NCCN2CCOCC2)c2nc3ccccc3nc2n1CCc1ccccc1`, the Potency entry was “inactive”.

`COCCN(C(=O)CCl)C(C(=O)NC1CCCCC1)c1ccccc1C` (configuration not stated): the Potency is 25.1 µM (active).

For `COc1ccccc1N/C=C/c1onc(C)c1[N+](=O)[O-]`, the Potency result was “inactive”.

Consider `COc1cccc(-c2csc(/C(C#N)=C/Nc3cc4oc5ccccc5c4cc3OC)n2)c1`, for which the Potency result was “inactive”.

In the case of `Cc1ccc2nc(NCC(N)=O)nc(-c3ccccc3)c2c1`, the Potency entry is “inactive”.

As for `CN(C)/C=C1\C=C2C(=O)c3ccccc3N2C1=O`, the Potency entry was “inactive”.

With `CCn1c(=N)c(C(=O)NCCCOC)cc2c(=O)n3cccc(C)c3nc21`, the Potency result is “inactive”.

With `Cc1ccc(S(=O)(=O)CCC(=O)OCCOc2ccc(Br)cc2)cc1`, the Potency result is “inactive”.

For `CN(C)CCCN(C(=O)CCOc1ccccc1)c1nc2c(F)cccc2s1`, the Potency is 22.4 µM (active).

With `Cc1nnc(Sc2cc(NCCCO)c([N+](=O)[O-])c3nonc23)s1`, the Potency was 21.2 µM (active).

Regarding `Oc1nc2ccccc2nc1-c1nnnn1Cc1ccccc1`, the Potency entry is “inactive”.

As for `N=c1c(C(=O)NCC2CCCO2)cc2c(=O)n3ccccc3nc2n1Cc1ccccc1` (configuration not stated), the Potency result was “inactive”.

Turning to `CC1C2=C(O)CC(C)(C)CC2=NC2=C1C(=O)CC(C)(C)C2` (configuration not stated), the Potency entry was “inactive”.

`Cc1ccc2c(c1)C(c1ccccc1)N(C(=O)COc1ccc(Cl)cc1Cl)CC(=O)N2` (configuration not stated): the Potency was 28.2 µM (active).

On to `C=C1C(=O)O[C@@H]2C[C@@H](C)[C@@H]3C=CC(=O)[C@@]3(C)[C@@H](OC(C)=O)[C@H]12`, for which the Potency is 8.91 µM (active).

Consider `Cc1cc(C)c(C#N)c(SCC(=O)Nc2nonc2N)n1`, for which the Potency entry was “inactive”.

On to `COc1cc(/C=C2/NC(=O)N(Cc3ccccc3F)C2=O)ccc1O`, for which the Potency entry is “inactive”.

In the case of `Nc1ccc2c(c1)C/C(=C/c1ccco1)C2=O`, the Potency result was “inactive”.

Turning to `Cc1ccc2nc(Cn3cc(C(F)(F)F)cc(Cl)c3=O)cc(=O)n2c1`, the Potency entry is “inactive”.

Regarding `COc1ccc(NC(=O)c2oc3ccccc3c2NC(=O)COc2ccccc2OC)c(OC)c1`, the Potency is 35.5 µM (active).

As to `COc1ccc(N2C(=O)/C(=C\Nn3cnnc3)c3ccccc3C2=O)cc1`, the Potency entry is “inactive”.

In the case of `CN(Cc1ccccc1)C(=O)c1ccc(CSc2nc3cccnc3n2Cc2ccccc2F)cc1`, the Potency was 20 µM (active).
